Experimental findings from PubChem BioAssay AID1273 (Columbia University Molecular Screening Center, 2008) are described below.

In all, about 130,000 compounds went through this assay and about 1,200 (0.92%) were called active.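 How the source made its calls: active means inhibition above the mean plus 3 SD, with well images judged a real hit on visual review (cut at about 60% in these data, passing the limit was not always enough); inconclusive means inhibition over the cutoff but images rejected on review; inactive means inhibition not above the cutoff.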 Many of the other results were omitted from the sample, so actives are more common in it than they were.

The assay can be described thus: insulin gene promoter suppression in islet cells – imaging, TRM-6 cells (human fetal islet line), eGFP reporter, cell count, primary screen (AID 1273;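 on normalized cell count: cells exposed to compound for 48 h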). The settings on record: at 2 µM, reporter expression induced with tamoxifen; inhibition: stronger effect = higher value; normalized cell count: measured here: cell count, toxicity.
In the case of `CC1Cc2ccccc2N1S(=O)(=O)c1c(N)n(C)c(=O)n(C)c1=O` (stereo not drawn), the inhibition was -66.7% (inactive) and the normalized cell count turned out to be 73.2%.
As for `COc1ccccc1C1=Nc2cccc3cccc(c23)N1`, the inhibition is -6.67% (inactive) and the normalized cell count was 113%.
Consider `Cc1ccc(N(C(=O)Cc2cccs2)C2C=CS(=O)(=O)C2)cc1Cl` (stereo not drawn), for which the inhibition was 15% (inactive) and the normalized cell count worked out at 128%.
With `CN(C)/C=C(/C(=O)c1ccc(F)cc1)S(=O)(=O)c1ccc(F)cc1`, the inhibition is 50% (inactive) and the normalized cell count was 124%.
For `Cc1ccsc1CNn1cnnc1SCc1ccccc1F`, the inhibition was 86.5% (active) and the normalized cell count came to 28.9%.
As to `Cc1ccc(Cl)c(NC(=O)CN2CCN(C=O)CC2)c1`, the inhibition was -71.4% (inactive) and the normalized cell count is 117%.
Take `NC(=S)N/N=C/c1ccc([N+](=O)[O-])cc1`: the inhibition is -36.4% (inactive) and the normalized cell count was 109%.
Take `Cc1cc(C)c2c(n1)nn1c(N3CCOCC3)cc(C)nc21`: the inhibition was 74.3% (active) and the normalized cell count is 60.7%.
As for `COc1cc(C(=O)Nc2nccs2)cc(OC)c1OC`, the inhibition was -25.3% (inactive) and the normalized cell count was 97.1%.
As to `CCC1(CC)NC(=O)N(Cc2nc3ccccc3s2)C1=O`, the inhibition was -16.7% (inactive) and the normalized cell count was found to be 127%.
The like results for `Cc1cccc(N2CC(C)Cn3c2nc2c3c(=O)n(CC(=O)OCc3ccccc3)c(=O)n2C)c1` (stereo not drawn) were, in that order, 87.5% (active) and 63.7%.
On to `O=C(Nc1nnc(SCc2ccccc2)s1)c1ccco1`, for which the inhibition is 0% (inactive) and the normalized cell count was found to be 86.4%.
Take `C=CCNC(=O)/C(=C\c1cccc([N+](=O)[O-])c1)NC(=O)c1ccccc1`: the inhibition is -26.7% (inactive) and the normalized cell count is 102%.
Turning to `CC(OC(=O)CCc1nc(=O)c2ccccc2n1C)C(=O)NCc1ccc2c(c1)OCO2` (stereo not drawn), the inhibition is -58.8% (inactive) and the normalized cell count was determined as 141%.
As for `CCOC(=O)c1ccc(NNC(C)=O)c([N+](=O)[O-])c1`, the inhibition was -68.4% (inactive) and the normalized cell count was 62.3%.
In the case of `CCCCc1nnc(NC(=O)CSc2nc(N)cc(=O)[nH]2)s1`, the inhibition was 12.5% (inactive) and the normalized cell count worked out at 93.7%.
`COCn1c(COc2ccccc2)nc2ccccc21`: the inhibition was 30% (inactive) and the normalized cell count turned out to be 132%.
The like results for `CCSc1sc(CC)cc1C=O` were, in that order, 57.1% (inactive) and 96.8%.
Turning to `Cc1ccc(S(=O)(=O)NC(=O)COc2ccccc2C)cc1`, the inhibition is 81.2% (active) and the normalized cell count is 150%.
Consider `COCCNC(=S)N1CCC(NC(=O)C23CC4CC(CC(C4)C2)C3)CC1`, for which the inhibition is 21.4% (inactive) and the normalized cell count was 106%.
As to `Cc1nn(CC#N)c(=O)n1N(C)c1ncc(C(F)(F)F)cc1Cl`, the inhibition was 30% (inactive) and the normalized cell count is 84.4%.
With `CCc1ccc(NC(=O)c2ccc(Cn3cc([N+](=O)[O-])cn3)cc2)cc1`, the inhibition is 6.25% (inactive) and the normalized cell count amounted to 63.8%.
The matching figures for `COC(=O)CC1=NN(c2ccccc2)C(=O)C1`: 0% (inactive) and 102%.
The matching figures for `Cc1cc(NC(=O)CN2C(=O)NC(CCc3ccccc3)C2=O)no1` (stereo not drawn): 60% (inactive) and 76%.
The like results for `Cc1ccc(N(C(=O)c2ccc(CN3CCOCC3)o2)C(C(=O)NCCC(C)C)c2cccs2)c(C)c1` (stereo not drawn) were, in that order, 8.11% (inactive) and 114%.
Regarding `CC(=O)c1cc(C#N)c(SCC(=O)C(C)(C)C)nc1C`, the inhibition was 65.4% (active) and the normalized cell count amounted to 142%.
Regarding `CN(C)c1ccc(C=NCCc2ccc(S(N)(=O)=O)cc2)cc1`, the inhibition is 31.2% (inactive) and the normalized cell count came to 121%.
The like results for `O=C1c2ccccc2C(=O)N1CCC(O)C[N+](=O)[O-]` (stereo not drawn) were, in that order, -17.6% (inactive) and 90.3%.
For the molecule `CN(CC(=O)NCCc1ccccn1)S(=O)(=O)c1ccc(Cl)cc1`, the inhibition was -33.3% (inactive) and the normalized cell count stood at 83.8%.
In the case of `Cc1ccc(NC(=O)N2CCC(c3nc4c(nnn4Cc4c(F)cccc4Cl)c(=O)[nH]3)CC2)cc1`, the inhibition is 6.25% (inactive) and the normalized cell count turned out to be 107%.
For the molecule `C=CCC1(CC=C)CCCN1C(=O)CC1C(=O)NCCN1Cc1ccccc1OC` (stereo not drawn), the inhibition was 20% (inactive) and the normalized cell count turned out to be 91.1%.
As for `O=C(COC(=O)c1ccc(O)cc1)Nc1nccs1`, the inhibition was 16.7% (inactive) and the normalized cell count is 74.1%.
As for `CN(C)/C=C(/C(=O)c1ccccc1)S(=O)(=O)c1ccc(Cl)cc1`, the inhibition is -23.8% (inactive) and the normalized cell count is 70.5%.
For the molecule `Cc1cccc(N(C(=O)c2ccc(CN3CCOCC3)o2)C(C(=O)NC2CCCCC2)c2ccc(F)cc2)c1` (stereo not drawn), the inhibition is 87.5% (active) and the normalized cell count was found to be 98.6%.
`Cc1cc2nnc(SCC(=O)N3CCN(c4ccccc4)CC3)n2c(N)n1`: the inhibition is 74.3% (active) and the normalized cell count was determined as 82.1%.
The like results for `Cn1c(=O)n(CCc2ccccc2)c(=O)c2c1nc1n2CCCN1c1ccccc1` were, in that order, -196% (inactive) and 86.5%.
The like results for `CCN1CCN(c2ccc([N+](=O)[O-])cc2C(=O)c2ccc(Cl)cc2)CC1` were, in that order, -83.3% (inactive) and 81.5%.
For the molecule `O=C(COc1cccc2ccccc12)Nc1cc(S(=O)(=O)N2CCOCC2)ccc1N1CCOCC1`, the inhibition was 11.1% (inactive) and the normalized cell count worked out at 67.5%.
As to `C/C(Cn1nnc2ccccc21)=N\OC(=O)c1cc(F)c(F)cc1Cl`, the inhibition was -55% (inactive) and the normalized cell count is 99.6%.
In the case of `O=C(O)Cc1ccc(NCc2ccccc2Cl)cc1`, the inhibition was 0% (inactive) and the normalized cell count amounted to 111%.
Take `O=C(O)CCCc1ccccc1`: the inhibition is -23.8% (inactive) and the normalized cell count amounted to 97.5%.
Turning to `CCOC(=O)CSc1nc(C)cc2c1C(=O)OC2`, the inhibition is 28.6% (inactive) and the normalized cell count came to 94.5%.
In the case of `Cn1cc([N+](=O)[O-])c(C(=O)Nc2cnn(Cc3ccc(F)cc3)c2)n1`, the inhibition was 69.2% (active) and the normalized cell count is 112%.
`CCC(=O)N1CCC(C(N)=O)(N2CCCCC2)CC1`: the inhibition is 33.3% (inactive) and the normalized cell count amounted to 108%.
